For 18 compounds, composite z-score and z-score results are on record in PubChem BioAssay.

The test system of test [1] is Human papillomavirus type 1a protein E7 (residues 44-93). The experiment in a line: HPV1a E7 fragment binders on microarrays, primary screen, biochemical, small-molecule microarray, residues 44-93, 635 nm fluorescence (AID 1108).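 Also: E7 fragment applied at 1 µg/mL in TBST for 1 h at 4 C; score combines spot fluorescence with its signal to noise ratio.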 Conditions: small-molecule microarray binding, fluorescence 635 nm; higher = more signal.
Test [2] can be described thus: modulators of HCV replicon luciferase signal, primary screen, HCV replication inhibitor project, Huh7 cells, luciferase reporter (AID 1109).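 Also: huh7 hepatoma cells harbouring a luciferase neomycin HCV replicon reporter; luciferase luminescence as measure of HCV replicon replication; test concentration not given here.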 Conditions: 48 h, higher = more signal. (In antiviral work, replicon cells carry a viral genome segment that copies itself.)
In test [3] the target is Left-right determination factor 2 (Homo sapiens) (UniProt O00292). The experiment in a line: LEFTY2 binders on small-molecule microarrays, primary screen, biochemical, small-molecule microarray, 635 nm fluorescence scan (AID 1110). Conditions: LEFTY2 binding, higher = more signal.
Sequence of Left-right determination factor 2 (Homo sapiens) (O00292 whole entry, looked up): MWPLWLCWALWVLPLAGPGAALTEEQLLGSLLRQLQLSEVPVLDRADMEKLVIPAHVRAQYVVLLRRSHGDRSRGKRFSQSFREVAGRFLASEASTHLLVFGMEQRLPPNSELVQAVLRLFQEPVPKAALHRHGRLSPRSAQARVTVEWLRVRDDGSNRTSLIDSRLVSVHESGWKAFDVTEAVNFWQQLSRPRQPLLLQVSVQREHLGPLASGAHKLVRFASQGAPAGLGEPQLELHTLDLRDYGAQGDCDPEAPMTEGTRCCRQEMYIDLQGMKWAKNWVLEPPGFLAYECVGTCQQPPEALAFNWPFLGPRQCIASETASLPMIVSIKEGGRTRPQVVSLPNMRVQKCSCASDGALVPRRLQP
Test [4] has as its target Calmodulin-1 (Homo sapiens) (UniProt P0DP23). In words: CALM1 binders on microarrays, EGTA buffer, profiling panel, biochemical, small-molecule microarray, Cy5-labelled CALM1 (AID 1111).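 Also: labelled calmodulin applied in Tris saline Tween buffer holding calcium plus EGTA and DTT.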 Conditions: Cy5-CALM1 binding fluorescence, higher = more signal.
Test [5] shares this target. The experiment in a line: calcium-bound CALM1 binders on microarrays, profiling panel, artefact control for SMM control-protein annotation, biochemical, small-molecule microarray, Cy5-labelled CALM1, plus calcium (AID 1112).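 Also: score merges spot fluorescence with signal to noise from triplicate slides.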 Conditions: Cy5-CALM1 binding fluorescence, higher = more signal.
Test [6] is described as follows: small-molecule microarray binders of probe aWnt5a, primary screen, biochemical, biotinylated probe, 635/667 nm fluorescence (AID 1113).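 Also: score merges 667 nm fluorescence intensity with signal-to-noise per printed feature.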 Conditions: higher = more signal.
A short description of test [7]: small-molecule microarray binders of probe aShh, primary screen, biochemical, biotinylated probe, 635/667 nm fluorescence (AID 1114).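 Also: probe is biotin-labelled aShh protein from a stem cell growth factor screen; measures binding of labelled protein to compounds printed on the slide; score merges feature fluorescence at 667 nm with signal-to-noise.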 Conditions: higher = more signal.
Test [8] is described as follows: small-molecule microarray binders of probe aNog, primary screen, biochemical, biotinylated probe, 635/667 nm fluorescence (AID 1115).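 Also: probe is biotinylated aNog protein used at 0.15 µg/mL for 1 h at 4 C; z-score combines 667 nm fluorescence of each spot with its signal to noise.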 Conditions: higher = more signal.
The target in test [9] is Torsin-1A-interacting protein 1 (Homo sapiens) (UniProt Q5JTV8). The experiment in a line: LAP1 binders from COS7 cell lysate, primary screen, small-molecule microarray, 635/667 nm fluorescence (AID 1116). Conditions: COS7-hLAP1 lysate binding, 635 nm fluorescence, higher = more signal.
Sequence of Torsin-1A-interacting protein 1 (Homo sapiens) (Q5JTV8 whole entry, looked up): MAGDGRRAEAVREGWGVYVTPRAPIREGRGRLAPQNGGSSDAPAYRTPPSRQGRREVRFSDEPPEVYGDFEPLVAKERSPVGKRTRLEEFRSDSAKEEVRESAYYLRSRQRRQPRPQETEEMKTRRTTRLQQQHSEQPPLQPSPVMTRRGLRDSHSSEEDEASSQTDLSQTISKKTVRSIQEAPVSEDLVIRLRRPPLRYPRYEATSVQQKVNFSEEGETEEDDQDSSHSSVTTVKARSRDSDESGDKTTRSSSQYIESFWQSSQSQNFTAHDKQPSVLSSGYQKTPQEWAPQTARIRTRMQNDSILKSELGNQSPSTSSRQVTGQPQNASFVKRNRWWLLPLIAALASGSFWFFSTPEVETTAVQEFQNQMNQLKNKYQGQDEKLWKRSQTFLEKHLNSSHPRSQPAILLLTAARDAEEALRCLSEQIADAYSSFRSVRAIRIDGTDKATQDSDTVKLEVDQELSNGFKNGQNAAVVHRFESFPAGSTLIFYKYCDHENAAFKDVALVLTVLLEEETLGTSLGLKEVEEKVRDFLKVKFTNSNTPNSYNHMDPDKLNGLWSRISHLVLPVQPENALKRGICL
Test [10] has as its target Alpha-bungarotoxin (Bungarus multicinctus) (UniProt P60615). In words: alpha-bungarotoxin binders on microarray, profiling panel, artefact control for SMM control protein annotation, biochemical, small-molecule microarray, Alexa647 label, 635/667 nm fluorescence (AID 1117). Conditions: alpha-BTX-A647 binding fluorescence, higher = more signal.

Sequence of Alpha-bungarotoxin (Bungarus multicinctus) (P60615 whole entry, looked up): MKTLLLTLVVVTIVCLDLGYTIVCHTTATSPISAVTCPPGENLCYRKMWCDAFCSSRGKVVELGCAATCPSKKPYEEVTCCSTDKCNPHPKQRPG

Consider `CON=CC[C@@H]1C=C[C@H](OC(C)=O)[C@@H](COC(C)=O)O1`, for which the composite z-score is -0.0635 in [1]; 0.533 in [3]; -0.536 in [4]; -0.688 in [5]; 0.0004 in test [6]; 0.351 in test [7]. The composite z-score in test [8] is -0.0281; in test [9] it was 0.292; in test [10], 0.479. For the same compound, in test [2], the z-score turned out to be 0.569.

Turning to `CCOC(=O)[C@H](Cc1ccccc1)NC(=O)CCC1CC(OC(=O)NCc2cccc3ccccc23)CC2(CCCC(COC(=O)NCc3cccc(C(F)(F)F)c3)O2)O1` (stereo not given in full), the composite z-score in test [1] is 0.72; in [3], -0.131; in test [4], 0.716; in test [5], 0.143; in test [6] it was -0.0816; in test [7] it was -0.345. In addition, the composite z-score is -0.213 in test [8], 0.465 in [9] and 0.362 in test [10]. Moreover, the z-score in test [2] was -0.771.

As for `CCOC(=O)[C@H](CC(C)C)NC(=O)CCC1CC(OC(=O)NCc2cccc3ccccc23)CC2(CCCC(COC(=O)NCCC(C)C)O2)O1` (stereo not given in full), the composite z-score is 0.15 in test [1]; 0.443 in [3]; 0.18 in test [4]; -0.703 in test [5]; -0.0529 in test [6]; -0.182 in test [7]. The values for the composite z-score in [8], in test [9] and in [10] were -0.32, 0.165 and 0.503, respectively. The compound also displayed a z-score in test [2] of 0.502.

As to `CCOC(=O)[C@H](Cc1ccccc1)NC(=O)CCC1CC(OC(=O)NCCc2ccc(F)cc2)CC2(CCCC(COC(=O)NCCc3ccc(Cl)cc3)O2)O1` (stereo not given in full), the composite z-score was 1.33 in test [1]; 0.546 in test [3]; 1.28 in test [4]; 0.198 in test [5]; -0.158 in test [6]; -0.0977 in test [7]. The composite z-score turned out to be 0.232 in [8], 0.949 in test [9] and 0.49 in test [10]. In test [2], the z-score was -0.226.

For the compound `CC(C)CON=C1C[C@@H](O)[C@@H](O)[C@@H]2[C@@H]3C(=O)N(C4CCCCC4)C(=O)[C@@H]3CC[C@H]12`, the composite z-score in test [1] is 1.2; in [3], 0.999; in test [4] it was 1.27; in test [5], -0.0361; in [6] it was -0.0731; in test [7], -0.16. Moreover, the values for the composite z-score in [8], in test [9] and in [10] were 0.447, 0.792 and 1.13, respectively. In test [2], this compound yielded a z-score of 0.0073.

Consider `COC(=O)CC=C[C@@H](C)[C@@H](C=NOC[C@H]1O[C@H](c2ccccc2)C=C[C@@H]1Oc1ccc(OC)cc1)NS(=O)(=O)c1ccc(C)cc1`, for which the composite z-score is -1.1 in test [1]; -0.233 in [3]; -1.07 in [4]; -0.467 in test [5]; -0.147 in test [6]; -0.112 in [7]. Moreover, the figures for the composite z-score in [8], in test [9] and in test [10] were -0.181, -0.306 and -0.183, respectively. Besides, in [2], the z-score was -0.787.

Turning to `CCCNC(=O)OC[C@H]1O[C@H](c2ccccc2)C=C[C@@H]1Oc1ccc(OC)cc1`, the composite z-score in [1] was -0.823; in test [3], 0.424; in test [4], -0.598; in test [5], -0.202; in test [6], -0.132; in test [7] it was -0.153. For the same compound, the composite z-score in test [8] was -0.343; in test [9], 0.124; in test [10], -0.0001. Moreover, the z-score in [2] was -0.974.

Consider `C[C@@H](c1ccccc1)N1C(=O)[C@H]2[C@H]3[C@H](O)[C@H](O)CC(=NOCc4ccccc4)[C@H]3CC[C@H]2C1=O`, for which the composite z-score in test [1] was 1.43; in test [3], 0.491; in test [4], 0.209; in test [5], -0.298; in [6], -0.0635; in test [7], -0.0626. The composite z-score in test [8] is -0.425; in test [9], 0.826; in test [10], 0.571. The same compound showed a z-score in test [2] of 0.547.

`COc1cccc([C@H]2Oc3ccc(OC)cc3C(=NOC[C@@H](C)[C@H](OCc3ccccc3)C(C)C)[C@@H]2O)c1`: the composite z-score in test [1] was 0.274; in [3] it was 0.476; in [4], -0.0749; in [5], 0.619; in test [6], -0.206; in [7], -0.0858. Besides, the composite z-score in test [8] stood at 0.2; in test [9], 0.251; in [10] it was 0.452. Besides, in test [2], the z-score is -2.55.

Take `Cc1cc2c(c(=O)o1)[C@@H](O)[C@H]1O[C@H]1C2=O`: the composite z-score in [1] was -0.0158; in test [3], 0.384; in [4], -0.374; in test [5], -0.876; in test [6], -0.154; in [7], -0.243. In addition, the composite z-score is -0.265 in test [8], 0.27 in test [9] and 0.56 in [10]. Further, the z-score in [2] is 0.73.

Regarding `CCC1=NOC(CCC2CC(OC(=O)NCc3cccc4c3OCO4)CC3(CCCC(COC(=O)NCCc4ccccc4OC)O3)O2)C1` (stereo not given), the composite z-score in [1] is 1.21; in test [3], 0.0276; in test [4], 1.21; in test [5] it was 0.712; in test [6], -0.139; in test [7] it was -0.0793. In addition, the composite z-score in test [8] worked out at 0.249; in [9], 0.528; in [10], 0.473. Also, the z-score in [2] is -1.35.

In the case of `CO[C@@H]1COC(=O)[C@@H]2CCCN2C(=O)[C@@H](C)COC(=O)CC=C[C@H]1C`, the composite z-score in test [1] was 1.04; in [3], 0.861; in test [4] it was -0.149; in [5], -0.439; in [6], -0.147; in test [7], 0.284. The figures for the composite z-score in test [8], in test [9] and in test [10] were 0.0453, 0.378 and 0.234, respectively. Also, the z-score in [2] is -0.913.

In the case of `O=C1[C@H]2[C@H]3[C@H](O)[C@H](O)CC(=NOC[C@@H](O)COCc4ccco4)[C@H]3CC[C@H]2C(=O)N1C[C@@H]1CCCO1`, the composite z-score was -0.317 in test [1]; 1.19 in [3]; -0.428 in test [4]; -1.53 in [5]; -0.0037 in test [6]; 0.0899 in test [7]. Also, the composite z-score in [8] is -0.158; in test [9], 0.583; in test [10] it was 0.349. Besides, the z-score in test [2] was -0.205.

As for `C#CCCCON=C1C[C@@H](O)[C@@H](O)[C@@H]2[C@@H]3C(=O)N(c4ccc(F)cc4F)C(=O)[C@@H]3CC[C@@H]12`, the composite z-score in [1] was 0.184; in test [3], 0.321; in test [4], -0.212; in test [5], -0.813; in test [6], -0.197; in test [7], -0.179. Also, the composite z-score in [8] was determined as 0.14; in [9], 0.36; in [10] it was 0.155. The same compound displayed a z-score in test [2] of 0.296.

`CON=C[C@@H](NS(=O)(=O)c1ccc(C)cc1)[C@H](C)C=CCC(=O)OC`: the composite z-score is -0.933 in test [1]; 0.532 in test [3]; -0.654 in test [4]; -1.31 in test [5]; -0.128 in test [6]; 0.0756 in [7]. In addition, the composite z-score is -0.425 in [8], 0.22 in test [9] and -0.0634 in [10]. In [2], this compound yielded a z-score of 0.604.

Take `CC(CCN1CCc2nc(-c3ccccc3)c(-c3ccccc3)cc2C1)=NOC[C@@H](O)[C@H]1O[C@@H]2OC(C)(C)O[C@@H]2[C@H]1O`: the composite z-score in [1] was 1.12; in [3], 0.642; in [4] it was 0.12; in test [5] it was -0.233; in test [6], -0.139; in [7], -0.0709. Besides, the figures for the composite z-score in [8], in test [9] and in test [10] were -0.353, 0.825 and 0.673, respectively. Moreover, in test [2], the z-score is -2.73.

For the compound `CC(C)=CCCC(C)=CCON=C1C[C@@H](O)[C@@H](O)[C@@H]2[C@@H]3C(=O)N(Cc4ccccc4)C(=O)[C@@H]3CC[C@H]12`, the composite z-score is 0.759 in test [1]; 0.985 in [3]; 0.0703 in test [4]; -0.985 in test [5]; -0.164 in test [6]; -0.2 in test [7]. In addition, the composite z-score in test [8] was -0.0223; in test [9], 0.577; in [10], 0.121. Moreover, in [2], the z-score is -2.74.

As to `COC(=O)CC=C[C@H](C)[C@@H](OCc1cccc(Br)c1)[C@@H](C)[C@H](OC)C1CCCCC1`, the composite z-score is -0.835 in test [1]; 0.388 in [3]; -0.893 in test [4]; -1.07 in test [5]; -0.0944 in [6]; -0.282 in test [7]. For the same compound, the results for the composite z-score in test [8], in test [9] and in [10] were -0.449, -0.343 and -0.308, respectively. Besides, the z-score in [2] is -0.291.
